This is a sample that favours compounds with a hit; in the whole collection about 2.9% have one here.
p53 reactivation: qHTS assay for re-activators of p53 using a Luc reporter; H1299 p53-A138V BP100-luciferase reporter, luminescence, 24 h; Potency, µM (highest dose often 92.2 µM), hits mostly activators; actives 0.063% (n = 320,000); AID 504706, 2011; note: nearly all actives have a fitted effect of over 45% in size
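H1299 (p53-null), stable ts p53-A138V + BP100-Luc; 1000 cells/well, Opti-MEM/10% FBS; cpd 4 pt, 1:5; 24 h, 37 deg C, 5% CO2; detection reagent 10 min RT; luminescence.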
ClpP mod: qHTS Assay for Activators of ClpP; Potency, µM (highest dose often 57.5 µM); actives 1.9% (n = 340,000); purified B. subtilis ClpP, FRET peptide cleavage, 20 min; ATP-dependent Clp protease proteolytic subunit (Bacillus subtilis (strain 168)), P80244; AID 651965, 2013; active = well fitted falling curve with a large enough effect; inconclusive = small, poorly fitted or top-dose-only effect; inactive = no such curve, though single readings can be large or run the other way; note: the source files actives as falling curves though it sought activators and does not explain the sign; nearly all actives have a fitted effect of over 65% in size
Target sequence (P80244 whole entry, looked up): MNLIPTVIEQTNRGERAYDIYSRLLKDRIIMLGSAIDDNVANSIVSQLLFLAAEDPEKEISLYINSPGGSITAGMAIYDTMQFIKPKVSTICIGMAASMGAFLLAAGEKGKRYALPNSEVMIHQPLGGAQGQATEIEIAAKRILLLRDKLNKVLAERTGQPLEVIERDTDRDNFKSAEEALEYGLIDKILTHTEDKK
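Buffer: 100 mM Tris/HCl pH8, 100 mM KCl, 0.05% low protease BSA, 2.5% glycerol, 0.01% Tween-20. ClpP 10 microg/mL final; 20 min RT; delta FRET normalized to ADEP and DMSO controls.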
GLP-1R inv ag: qHTS of GLP-1 Receptor Inverse Agonists (Inhibition Mode). Glucagon-like peptide 1 receptor (Homo sapiens), P43220. HEK293 GLP-1R CRE-luciferase, luminescence, 24 h; GLP-1R form is constitutively active. Potency, µM (highest dose often 38.3 µM), actives largely listed as inhibitors. actives 1.6% (n = 410,000); note: nearly all actives have a fitted effect of over 55% in size
Target sequence (P43220 whole entry, looked up): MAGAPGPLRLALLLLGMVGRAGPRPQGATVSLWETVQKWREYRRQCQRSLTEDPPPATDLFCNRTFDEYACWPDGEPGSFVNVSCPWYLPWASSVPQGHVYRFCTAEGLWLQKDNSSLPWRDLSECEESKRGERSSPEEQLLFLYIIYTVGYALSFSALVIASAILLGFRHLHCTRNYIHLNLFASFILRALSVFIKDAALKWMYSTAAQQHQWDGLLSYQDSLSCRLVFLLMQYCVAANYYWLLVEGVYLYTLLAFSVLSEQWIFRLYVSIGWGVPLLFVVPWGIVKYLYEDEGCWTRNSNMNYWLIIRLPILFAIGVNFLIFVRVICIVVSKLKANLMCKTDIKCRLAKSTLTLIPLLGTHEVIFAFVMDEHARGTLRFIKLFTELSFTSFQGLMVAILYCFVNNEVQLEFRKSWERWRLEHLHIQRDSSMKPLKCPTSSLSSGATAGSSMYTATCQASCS
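Assay principle: reduced luminescence from a cAMP-responsive reporter in HEK293 cells co-expressing a constitutively active GLP-1R. Conditions: 24 hr compound incubation, 37 deg C, 5% CO2.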
LDHA block: qHTS assay for inhibitors of human lactate dehydrogenase. purified LDHA, NADH/diaphorase-resazurin fluorescence; hits give low values. L-lactate dehydrogenase A chain (Homo sapiens), P00338. actives 0.15% (n = 480,000). activity change, % (values are at about 110 or 230 µM); in the data active = activity change below about -30%; inconclusive = mostly about -25% to -30%
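Human LDH5 at 2 nM final in Tris HCl pH 7.4 with 0.06 mM NADH and 0.2 mM pyruvate, reacted 5 minutes at room temperature. Remaining NADH coupled via diaphorase/resazurin; resorufin fluorescence read at 0 and 20 minutes, normalized to enzyme-free and DMSO wells.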
GLP1R cytotox: qHTS of GLP-1 Receptor Inverse Agonists: Cytotox Screen. HEK293 cAMP-luciferase reporter cells, luminescence, 24 h. Potency, µM (highest dose often 38.3 µM), usual class: inhibitors. actives 0.13% (n = 410,000);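 note: loss of luciferase light is scored as toxicity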
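Cells in DMEM/10% Nu serum/1% pen-strep, 1536-well format. Pre-incubated 12 h, dosed with 23 nL compound, incubated a further 24 h. Luciferase detection, 12 min at room temp, luminescence.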
GLP1R ag: qHTS of GLP-1 Receptor Agonists; actives 0.007% (n = 380,000); Glucagon-like peptide 1 receptor (Homo sapiens), P43220; Potency, µM (highest dose often 45.6 µM), most hits filed as activators; HEK293 GLP-1R CRE-luciferase, luminescence, 4-6 h; cells express a hypersensitive GLP-1R form
A number is an active result; . = inactive; ? = inconclusive; / = no result shown; ! = not confirmed by another sample; [ ] = remark or other dose. Unless noted, calls come from the whole dose curve; as a rule, active = well fitted curve in the direction sought with a large enough effect; inconclusive = small, poorly fitted or top-dose-only effect, or another doubt; inactive = no such curve, though single readings can be large; an effect the other way counts as inactive or inconclusive.

SMILES	p53 reactivation	ClpP mod	GLP-1R inv ag	LDHA block	GLP1R cytotox	GLP1R ag
COc1ccc(OCc2ccc(-c3nc(C#N)c(N4CCN(c5cccc(Cl)c5)CC4)o3)o2)cc1	/	3.5µM	.	.	.	/
CC(C)CCN(C(=O)c1csnn1)C(C(=O)NC1CCCCC1)c1ccc(F)cc1 (configuration not stated)	.	.	10µM	.	.	.
O=C(CNc1ccc2c(c1)OCO2)N/N=C\c1cn(Cc2ccccc2)c2ccccc12	.	.	2.8µM	.	.	.
CC(/C=C/c1ccccc1)=N\NC(=S)NC(C)C	.	.	?	.	?	.
C=CCN1C(=O)C(CC(=O)Nc2ccc(OCCC)cc2)N(CCCN2CCN(Cc3ccccc3)CC2)C1=S (configuration not stated)	.	/	2.5µM	.	?	.
COCCNC(=O)c1cc(-c2ccccc2)nn1CC1CC(c2cccc([N+](=O)[O-])c2)=NO1 (configuration not stated)	/	.	.	.	?	.
COc1ccccc1-c1nnc(SCC(=O)Nc2ccc(S(N)(=O)=O)cc2)n1C	.	.	.	.	.	.
COc1ccc(CN2C[C@H](Cc3ccccc3)[C@@H](CC(=O)Nc3ccccc3)C2=O)cc1	.	.	8.9µM	.	.	.
Cn1c(=O)c2c(nc(Cl)n2CCOc2cccc(Cl)c2)n(C)c1=O	/	/	/	.	/	/
CCc1c(C#N)c(SCCC(=O)Nc2ccc(OC)cc2)nc2c1C(=O)CC(C)(C)C2	.	.	?	.	.	.
COc1ccc2oc(=O)cc(-c3cc4cccc(OC)c4o3)c2c1	.	.	.	-33!	.	.
O=C(NCCC(=O)N1CCN(c2ncccn2)CC1)c1ccc(Br)cc1	/	/	/	-32	/	/
CCCCC(=O)Nc1nnc(CCc2ccccc2)s1	/	.	.	.	.	.
O=C(Nc1ccc(NC(=O)N2CCN(c3ccccc3O)CC2)cc1)N1CCN(c2ccccc2O)CC1	.	/	5µM	.	.	.
CCOC(=O)c1cn(CC)c2cc(N3CCOCC3)c(F)cc2c1=O	.	32µM	.	.	.	.
O=C(CCc1ccsc1)N(Cc1ccncc1)C1CC1	/	/	/	.	/	/
CC(C)Cc1nc(N2CCOCC2)c(C#N)c2c1COC(C)(C)C2	.	28µM	.	.	.	.
COC(=O)c1cc2nc(-c3ccccc3)cc(C)n2n1	.	?	.	.	.	.
Cc1ccc(-c2n[nH]c(=O)c3ccccc23)cc1S(=O)(=O)N(C)C	.	.	.	.	.	.
COc1ccc2occ(CC(=O)Nc3ccc(S(=O)(=O)Nc4nc(C)cc(C)n4)cc3)c2c1	/	.	.	.	.	/
Cc1c(C(=O)N(Cc2ccccc2)C(C)C)cnn1-c1ccccc1	.	.	?	.	.	.
O=C(Nc1nc2nccc(-c3ccccc3)n2n1)c1ccccc1	.	/	.	.	.	.
Nc1nsc2ccccc12	.	32µM	.	.	?	.
COc1ccc(CCNc2oc(-c3ccco3)nc2C#N)cc1	.	28.2µM	.	.	.	.
CCN1C(=O)C(CC(=O)Nc2ccc(F)cc2)N(Cc2ccco2)C1=S (configuration not stated)	.	.	.[7.66 µM]	.	.[7.66 µM]	.
SMILES	p53 reactivation	ClpP mod	GLP-1R inv ag	LDHA block	GLP1R cytotox	GLP1R ag
COC(=O)c1[nH]c2cccc(Cl)c2c1NC(=O)CN1CCN(CCO)CC1	.	.	.	.	.	.
Cc1ccc(/C=N/Nc2nc(N3CCCCC3)nc(N3CCCCC3)n2)o1	.	/	.[7.66 µM]	.	.[7.66 µM]	.
CCC(C)c1ccccc1OCCCNC1CCCC1 (configuration not stated)	/	.	?	.	.	.
O=C(N=C1c2ccccc2CN1c1ccccc1)c1cccc([N+](=O)[O-])c1	.	.	.	.	.	.
COc1ccc(C(=O)Nc2ccccc2)cc1S(=O)(=O)Nc1ccc(Br)cc1	/	.	.	.	.	/
O=C(NCC1CC2c3ccccc3C1c1ccccc12)c1cnccn1 (configuration not stated)	/	/	/	.	/	/
C/C(=N\NS(=O)(=O)c1ccccc1)c1ccccc1	.	/	.	.	.	.
CCOC(=O)c1nc2cc3n(c(CC(C)C)c-2c1C)CC(C)=C3C	.	28µM	.	.	.	.
COC(=O)c1sc2nc(N3CCCCC3)c3c(c2c1N)CCCC3	.	10µM	.	.	.	.
COC(=O)c1ccc(Cl)cc1NC(=O)N1CC=C(c2c[nH]c3ccccc23)CC1	/	28.2µM	.	.	.	/
COC(=O)CCSCC(=O)N1N=C(c2ccc(Br)cc2)CC1c1cccc(OC)c1OC (configuration not stated)	.	/	?	.	.	.
CC(C)(C)NC(=O)C(c1c[nH]c2ccccc12)N(C(=O)Cn1nnc(-c2ccc(Cl)cc2)n1)c1ccccc1F (configuration not stated)	.	.	5µM	.	.	.
CC(Oc1ccc(F)cc1)C(=O)Nc1sc2c(c1C(=O)NCc1cccnc1)CCCC2 (configuration not stated)	.	.	10µM	.	.	.
Cc1c(C)c2ccc(OCC(=O)NCc3ccc(S(N)(=O)=O)cc3)c(C)c2oc1=O	/	/	/	.	/	/
Cc1cccc(C)c1NC(=O)C1CSC2(C)CCC(=O)N12 (configuration not stated)	.	.	.	.	.	.
Cc1c(C)n(CCCN(C)C)c2ncnc(Nc3ccccc3)c12	.	.	?	.	.	.
COc1ccc(/C=C/C(=O)N[C@@H]2C[C@H]3CC[C@@H]2C3)cc1	/	/	/	.	/	/
COc1cccc(Nc2nc(-c3ccc4c(c3)CCC(=O)N4)cs2)c1	/	/	/	.	/	/
COc1ccc(C2Nc3ccccc3-c3cc(C)nn32)c(OC)c1 (configuration not stated)	/	32µM	.	.	.	/
COc1ccc(/C=N/NC(=O)Cc2csc(Nc3cccc(C(F)(F)F)c3)n2)cc1C	.	.	7.9µM	.	?	.
Cc1ccc(S(=O)(=O)c2n[nH]n3c2nc(=O)c2ccccc23)cc1	.	16µM	.	.	.	.
C[C@@H]1CC=C[C@H]2[C@H]1C(=O)N(Cc1ccccc1)[C@H]2c1ccc(-c2ccc(N(C)C)cc2)cc1F	.	.	7.9µM	.	.	.
COc1ccc(-c2csc(NC(=O)C3CCCO3)n2)cc1 (configuration not stated)	?	.	.	.	.	.
Cc1ccc(C2(c3ccccc3)NC(=O)N(CC(=O)NCc3ccccc3)C2=O)cc1C (configuration not stated)	.	.	6.31µM	.	.	.
